Compound activity deposited in PubChem BioAssay by National Center for Advancing Translational Sciences (NCATS).
TrxR1 substrate: qHTS Assay for Substrates of Mammalian Selenoprotein Thioredoxin Reductase 1 (TrxR1): qHTS | purified TrxR1 substrate turnover, NADPH consumption readout | hit rate 0.01% among 390,000 | Potency, µM (top dose mostly 114 µM); also: nearly all actives have a fitted effect of over 50% in size
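Rat TrxR1, dispensed at 90 nM, was prereduced with 400 uM NADPH (final) for 5 min at ~22 deg C, then incubated with compound 15 min before 400 uM selenite. A first-read NADPH fluorescence drop versus no-compound background flagged substrates.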
PLK1 PBD inh: qHTS for Inhibitors of PLK1-PDB (polo-like kinase 1 - polo-box domain): Primary Screen | Serine/threonine-protein kinase PLK1 (Homo sapiens), P53350 | Plk1 PBD binding of FITC phosphopeptide, fluorescence polarization | Potency, µM, hits mostly inhibitors | hit rate 2.8% among 360,000; also: series mostly up to about 57 µM; nearly all actives have a fitted effect of over 65% in size
Target sequence (P53350 whole entry, looked up, the tested form may be a part): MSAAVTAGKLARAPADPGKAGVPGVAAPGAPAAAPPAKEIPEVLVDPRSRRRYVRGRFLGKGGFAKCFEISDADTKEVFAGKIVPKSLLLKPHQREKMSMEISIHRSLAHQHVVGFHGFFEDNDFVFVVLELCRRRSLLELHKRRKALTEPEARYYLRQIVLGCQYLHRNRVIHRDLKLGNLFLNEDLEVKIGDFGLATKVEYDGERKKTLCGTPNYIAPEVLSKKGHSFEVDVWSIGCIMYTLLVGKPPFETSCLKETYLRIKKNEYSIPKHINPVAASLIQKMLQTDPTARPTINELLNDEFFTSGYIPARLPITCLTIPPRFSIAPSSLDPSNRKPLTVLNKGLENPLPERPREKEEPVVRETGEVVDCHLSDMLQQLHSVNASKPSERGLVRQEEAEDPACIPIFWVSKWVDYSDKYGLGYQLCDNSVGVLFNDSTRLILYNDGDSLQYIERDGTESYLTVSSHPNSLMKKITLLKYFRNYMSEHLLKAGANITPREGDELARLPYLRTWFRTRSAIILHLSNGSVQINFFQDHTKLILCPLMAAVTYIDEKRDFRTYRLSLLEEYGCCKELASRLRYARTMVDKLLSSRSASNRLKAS
VDR inhibitor: Inhibitors of the vitamin D receptor (VDR): qHTS. VDR-SRC2-3 peptide fluorescence polarization, 2 h. Potency, µM, usual class: inhibitors. hit rate 0.93% among 400,000. AID 504847, 2011
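Fluorescence polarization assay measuring small-molecule disruption of VDR binding to the coregulator peptide SRC2-3. Compounds were pin-transferred (23 nl) into the reagent mix and incubated 2 h at room temperature before reading.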
TrxR1 inh: qHTS Assay for Inhibitors of Mammalian Selenoprotein Thioredoxin Reductase 1 (TrxR1): qHTS; Potency, µM (doses to about 114 µM), hits mostly inhibitors; recombinant rTrxR1, NADPH fluorescence consumption, selenite substrate; hit rate 1% among 390,000; also: nearly all actives have a fitted effect of over 65% in size
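Rat TrxR1 (90 nM in the dispensed reagent) was pre-reduced with 400 uM NADPH for 5 min at room temperature, then incubated with compound for 15 min. After 400 uM selenite was added, NADPH fluorescence (Ex 340/Em 450 nm) was followed for 8 min.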
mIDH1 inhibitor: qHTS for Inhibitors of mutant isocitrate dehydrogenase 1 (IDH1): qHTS. hit rate 0.093% among 390,000. AID 602179, 2012. IDH1-R132H enzyme, NADPH consumption, diaphorase/resazurin fluorescence. Potency, µM (doses to about 76.6 µM), usual class: inhibitors. Isocitrate dehydrogenase [NADP] cytoplasmic (Homo sapiens), O75874; also: nearly all actives have a fitted effect of over 65% in size
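IDH1-R132H (0.5 ug/mL) preincubated 30 min with compound, then NADPH (0.016 mM) and alpha-KG (2 mM) added; 80 min at RT, pH 7.5. Remaining NADPH coupled via diaphorase/resazurin to fluorescence (540/590 nm); concentration-response curves normalized to no-enzyme control.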
Sfp PPTase inh: qHTS Assay for Inhibitors of Bacillus subtilis Sfp phosphopantetheinyl transferase (PPTase); Biochemical Sfp PPTase activity, qHTS; Potency, µM, hits mostly inhibitors; hit rate 3.5% among 310,000;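 also: the enzyme is Sfp with the accession as filed and its product quenches rhodamine fluorescence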
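Buffer: 50 mM Hepes-Na pH 7.6, 10 mM MgCl2, 0.01% Nonidet P-40, 0.01% BSA. Enzyme 15 nM, pre-exposed to compound 15 min; substrates then added and fluorescence change tracked over 30 min.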
Numbers stand for hits; – = inactive; ? = inconclusive; · = no result given; [ ] = dose if it differs, or a comment. Only some compounds are listed: those with a hit (about 5.2% of all), similar ones and a draw of the others. Calls follow the shape of the dose curve; as a rule, active = well fitted curve in the direction sought with a large enough effect; inconclusive = small, poorly fitted or top-dose-only effect, or another doubt; inactive = no such curve, though single readings can be large; an effect the other way counts as inactive or inconclusive.

SMILES	TrxR1 substrate	PLK1 PBD inh	VDR inhibitor	TrxR1 inh	mIDH1 inhibitor	Sfp PPTase inh
CCN(CC#CCC(O)(c1ccccc1)c1ccccc1)C(C)C	–	27µM	–	–	–	?
COc1ccc(C(=O)Oc2c(OC)cc(C(=S)N3CCOCC3)cc2OC)cc1OC	–	21µM	?	–	–	40µM
O=C(CCSc1nc(-c2ccc3c(c2)OCO3)cc(C(F)(F)F)n1)NCc1ccco1	–	–	–	–	–	40µM
COc1ccc(C(=O)O)c(O)c1OC	·	·	–	·	·	–
N#C/C(=C\c1ccccc1Br)C(=O)NC1CC1	–	–	?	–	–	–
CN(C)c1ccc(C(CN)c2c[nH]c3ccccc23)cc1 (configuration not stated)	–	–	–	–	–	50µM
Cc1ccc(C)c(Cn2nnc3c(=O)[nH]c(C4CCCN(C(=O)C5CCCCC5)C4)nc32)c1 (configuration not stated)	–	–	–	–	–	50µM
CC(C)Sc1n[nH]c(=O)n1-c1ccccc1	–	–	–	–	–	–
O=C(Nc1ccncc1)c1cc(C2CCCCN2C(=O)CCc2ccccc2)on1 (configuration not stated)	·	–	·	·	·	·
O=S(=O)(c1ccc(=S)[nH]c1)N1CCCCC1	–	?	–	?	–	·
COc1cc([N+](=O)[O-])cc(/C=C2/SC(=S)N(Cc3ccccc3)C2=O)c1O	–	30µM	?	–[2.29 µM]	–	40µM
Cc1oc(=O)c(NC(=O)c2ccc(Cl)cc2)cc1C(=O)c1ccccc1	–	–	25µM	?	–	8.9µM
Cn1c(=O)c2c([nH]c(=S)n2Cc2ccc(Cl)cc2)n(C)c1=O	–	11µM	79µM	–	–	20µM
O=C(c1cc(-c2ccco2)on1)N1CCc2ccccc2C1	–	?	–	32µM	–	45µM
CCOC(=O)N/N=C\C=C\c1ccco1	–	–	–	?	–	44.7µM
Cc1c(NC(=O)CSc2ccc3c(c2)OCCO3)c(=O)n(-c2ccccc2)n1C	–	27µM	–	–	–	–
COC(=O)c1c(C)[nH]c(-c2csc(N)n2)c1C	–	–	–	–	–	45µM
CCOc1ccc(Nc2c(S(=O)(=O)c3ccc(Cl)cc3)cnc3ccc(OCC)cc23)cc1	–	·	–	–	–	·
Cc1[nH]n(-c2ccccc2)c(=O)c1-c1ccc(Cl)cc1	–	27µM	–	–	–	–
NC(=O)c1ccsc1N	·	·	·	·	·	20µM
Cc1ccc(N2C(=O)[C@@H]3[C@H](C2=O)[C@H]2C=C(C(=O)c4ccccc4)C=CN2[C@@H]3C(=O)c2ccc(Cl)cc2)cc1	–	–	–	–	–	–
Cc1ccc(C(=O)Oc2ccc(C(=O)COC(=O)C3CC(=O)N(Cc4ccco4)C3)cc2)cc1 (configuration not stated)	–	?	–	–	–	?
O=C(CSc1ccc(Cl)cc1)c1ccco1	–	9.5µM	?	45µM	–	45µM
C/C(=N\NC(=O)c1ccc(Cl)cc1)c1ccccn1	–	–	–	–	–	–
Cc1nn(C)c(C)c1CCC(=O)N1CCCC(C(=O)c2cccc(OC(C)C)c2)C1 (configuration not stated)	–	27µM	–	–	–	–
SMILES	TrxR1 substrate	PLK1 PBD inh	VDR inhibitor	TrxR1 inh	mIDH1 inhibitor	Sfp PPTase inh
O=C(CNS(=O)(=O)c1ccc(Br)s1)NCc1ccccc1	–	–	–	–	–	–
COc1ccc(C(=O)N=c2c(C#N)cc3c(=O)n4cccc(C)c4nc3n2Cc2ccco2)cc1	·	·	·	·	·	56µM
CCCNC(=O)c1cc(C2CCCN(C(=O)c3cc(F)ccc3C)C2)on1 (configuration not stated)	·	–	·	·	·	·
Cn1cnc([N+](=O)[O-])c1NC(C)(C)C	–	–	–	–	–	–
C=C1CCC(C2CC(=O)OC2=O)C(=O)CCC2C1CC2(C)C (configuration not stated)	·	·	–	·	·	–
CC(C)C(NS(=O)(=O)c1ccc2c(c1)oc(=O)n2C)C(=O)N1CCN(c2cccc(Cl)c2)CC1 (configuration not stated)	–	·	–	–	–	·
CC(/C=C/c1ccc(C)o1)=C\C(=O)O	–	–	?	?	–	10µM
COc1cc2c(NC3CCN(C)CC3)nc(N3CCCN(C)CC3)nc2cc1OCCCN1CCOCC1	–	·	·	?	·	·
COc1ccc(CN(CC2CCC(C(=O)O)CC2)C(=S)Nc2cc(Cl)ccc2OC)cc1 (configuration not stated)	–	?	–	–	–	39.8µM
C=C[C@@H]1[C@@H](C)[C@H](C)C(=O)C([C@H](O)C(C)C)[C@@H]1C (some centres not stated)	–	·	–	–	·	–
COc1ccc(CN(CCN(C)C)c2ncccn2)cc1	·	·	–	·	·	–
COc1ccc(CCNC(=O)CCNC(=O)N2CC(=O)Nc3ccccc32)cc1	–	21.2µM	–	–	–	–
CCOCCCNC(=O)/C(C#N)=C/c1cc(Br)c(O)c(Br)c1	–	21µM	–	–	–	–
CCOc1ccc(-c2nc(S(=O)(=O)c3ccccc3)c(N3CCC(C(N)=O)CC3)o2)cc1	–	–	–	45µM	–	–
Cc1ccccc1C(=O)Nc1ccnn1C1CCN(C2CCSCC2)CC1	–	–	–	–	–	–
COc1ccccc1/C=C1/C(=O)N(c2ccccc2)N=C1C	–	2.67µM	?	–	–	–
Cc1cc(Cl)ccc1N=Cc1c(O)n(C)c(=O)n(C)c1=O	·	·	·	·	·	–
Cc1sc2ccccc2[n+]1CCCCI	–	·	·	–	·	·
Oc1c(CN2CCOCC2)cc2c(c1-c1c(O)c(CN3CCOCC3)cc3c1CCCC3)CCCC2	·	·	–	·	·	–
O=S1(=O)CCOCCCN1Cc1ccc(F)cc1	–	·	·	–	·	·
COC(=O)[C@]1(C)N[C@H](c2ccc(-c3ccc(F)cc3)cc2)[C@@H]2C(=O)N(C)C(=O)[C@@H]21	–	–	–	–	–	·
COC(=O)/C(=C/c1ccco1)NC(=O)c1ccc(Br)o1	–	–	–	?	–	45µM
CCCOc1ccc(CN2C(=O)C(=O)c3cccc(C)c32)cc1	–	·	?	–	?	·
O=C(NC(=S)NNC(=O)c1ccccc1[N+](=O)[O-])c1ccccc1	–	?	?	–	–	35µM
Cc1ccc(S(=O)(=O)CC(=O)c2ccccc2)cc1	–	–	–	35µM	–	–
NS(=O)(=O)c1cccc(C(=O)NC2CCSc3ccccc32)c1 (configuration not stated)	–	–	–	–[0.457 µM]	–	–
